Data: PubChem BioAssay AID463254 (National Center for Advancing Translational Sciences (NCATS), 2010)
Out of some 330,000 compounds screened, about 40 (0.01%) were called active. Calls come from the whole dose curve; as a rule, active = well fitted inhibition curve with a large enough effect; inconclusive = small, poorly fitted or top-dose-only effect, or effect the other way; inactive = flat fitted curve, though single readings scatter. This excerpt belongs to a sample that is enriched for actives.

target: Ubiquitin carboxyl-terminal hydrolase 2 (Homo sapiens) (UniProt O75604); assay: qHTS Assay for Inhibitors of Ubiquitin-specific Protease USP2a Using CHOP2 as the Reporter; settings: USP2 core, Ub-CHOP2 coupled fluorogenic reporter, 485/531; series mostly up to 38.3 µM
How it was run: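 USP2 core (10nM final) preincubated 30min RT with compound in 20mM Tris-HCl pH 8.0, 2mM CaCl2, 2mM beta-mercaptoethanol, 0.05% CHAPS; 25nM Ub-CHOP2 plus 25nM reporter substrate added, fluorescence (Ex485/Em531) read after 60min.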

Sequence of Ubiquitin carboxyl-terminal hydrolase 2 (Homo sapiens) (O75604 whole entry, looked up): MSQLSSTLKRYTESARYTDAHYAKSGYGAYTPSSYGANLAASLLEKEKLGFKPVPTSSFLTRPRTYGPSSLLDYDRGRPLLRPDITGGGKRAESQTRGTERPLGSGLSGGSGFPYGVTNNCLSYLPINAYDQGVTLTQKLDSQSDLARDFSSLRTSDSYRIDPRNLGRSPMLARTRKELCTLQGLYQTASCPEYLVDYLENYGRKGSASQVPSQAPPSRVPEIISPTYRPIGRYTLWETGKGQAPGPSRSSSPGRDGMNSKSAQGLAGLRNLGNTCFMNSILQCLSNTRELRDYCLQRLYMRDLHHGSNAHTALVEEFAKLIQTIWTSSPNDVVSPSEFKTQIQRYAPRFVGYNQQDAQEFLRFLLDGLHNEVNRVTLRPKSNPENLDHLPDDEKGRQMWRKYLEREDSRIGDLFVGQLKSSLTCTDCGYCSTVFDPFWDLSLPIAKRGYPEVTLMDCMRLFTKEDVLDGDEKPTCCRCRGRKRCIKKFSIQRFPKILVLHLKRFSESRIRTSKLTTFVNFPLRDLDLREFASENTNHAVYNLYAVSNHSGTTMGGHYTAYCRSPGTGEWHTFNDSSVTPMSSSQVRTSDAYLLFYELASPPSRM

Activity change, negative = inhibition, inactive:
O=C(NC(=S)Nc1cccc(-c2ccc(CO)o2)c1)c1cccs1
Cn1nnnc1NCc1ccc(Cl)c(Cl)c1
CSc1ncc(C(=O)Nc2ccc(C)cc2C)c(C)n1
CC(C)OC(=O)C(C#N)c1nc2ccccc2nc1N1CCN(Cc2ccc3c(c2)OCO3)CC1 (stereo not given)
Cc1coc2c(O)cc3c(c12)OC1(N2CCCCC2)C(=O)NCCCC31 (stereo not given)
CC(C)CC1NC(=O)c2cc(Cl)ccc2-n2c1nc1ccccc1c2=O (stereo not given)
O=C(CSc1ncnc2c1oc1ccccc12)NC1CCCC1
COc1ccc(C(=O)N2CCc3cc(OC)c(OC)cc3C2c2cccc([N+](=O)[O-])c2)cc1 (stereo not given)
CCn1cc(C(=O)NCc2ccc(OC)cc2OC)c(=O)c2ccc(C)nc21
O=C1C=CC(=O)N1c1ccc(N2CCCCC2)cc1
Cc1ccc(CN2CCN(Cc3ccccc3-c3ccco3)CC2CCO)o1 (stereo not given)
NS(=O)(=O)c1ccc(NC(=S)NC(=O)c2cccnc2)cc1
Cc1ccc(NC2=C(Cl)C(=O)OC2OC(=O)c2ccccc2C)cc1 (stereo not given)
CCOc1ccc(NC(=O)CCNC(=O)c2ccc(Br)cc2)cc1
CCCCOC(=O)c1ccc(NC(c2ccc(C)cc2)P(=O)(OC)OC)cc1 (stereo not given)
COc1ccccc1CNC(=O)CCCNS(=O)(=O)c1cccc2nsnc12
COc1ccc(C(=O)/C=C/c2ccc(-c3ccccc3)cc2)cc1CSCC(=O)O
CCCOc1ccc(CN(CCO)CCO)cc1C(=O)OC
Cc1cccc(C)c1NC(=O)C1(C)c2cccc[n+]2CC(=O)N1Cc1cccs1 (stereo not given)
O=C(CCS(=O)(=O)c1ccccc1Cl)Nc1ccc(S(=O)(=O)Nc2ncccn2)cc1
COc1cccc(CNC(=O)COc2cc(O)c3c(c2)OC(C)(C)CC3=O)c1
C/C(=N\NC(=O)NC1CCCCC1)c1ccc(OC(F)F)cc1OC(F)F
CCOc1nc(OCC)nc(-n2cc(-c3ccccc3)nn2)n1
C=CC[n+]1c(-c2ccc(C)cc2)csc1NNC(=O)Nc1ccccc1
CCCCN(CCCC)CCCNC(=O)CN1C(=O)COc2ccc(S(=O)(=O)N3CCC(C)CC3)cc21
COc1ccc(C(c2nnnn2C2CCCCC2)N2CCN(c3ccccc3F)CC2)cc1 (stereo not given)
CCCCCN(C(=O)CCC(=O)OCC(=O)NCc1ccc(OC)cc1)c1c(N)n(CCCC)c(=O)[nH]c1=O
CSc1ccc(NC(=O)N2CC(C)OC(C)C2)cc1 (stereo not given)
Cn1c(=O)c2cc(S(=O)(=O)NCCC(=O)Nc3ccc(F)cc3F)ccc2n(C)c1=O
O=C1C2C3C=CC(C3)C2C(=O)N1c1ccc(S(=O)(=O)Nc2nccs2)cc1 (stereo not given)
COc1cc(OC)cc(C(=O)N[C@H](C(=O)OCC(=O)NC(C)c2ccccc2)C(C)C)c1 (stereo not given in full)
CCC(=O)Nc1c(S(=O)(=O)c2ccccc2)c2nc3ccccc3nc2n1Cc1ccccc1
CC(C)CN(C(=O)CSc1nncn1C)C1CCS(=O)(=O)C1 (stereo not given)
C#CCOCCOCCOCCNc1nc(N2CCN(C(=O)C([C@@H](C)O)n3cc([C@@H](N)CCCCN)nn3)CC2)nc(N2CCN(C(=O)[C@H](CCCCN)n3cc(CN)nn3)CC2)n1 (stereo not given in full)
O=C(COC(=O)c1ccc(F)cc1F)Nc1ncccn1
CC(C)(CNC(=O)c1cc(=O)[nH]c2ccccc12)N1CCOCC1
CC1COC2C(O1)N(S(C)(=O)=O)CCN2S(C)(=O)=O (stereo not given)
CCOCCOCCC(C(=O)O)P(=O)(c1ccccc1)c1ccccc1 (stereo not given)
C=CCn1cc(Cl)cc(C(=O)Nc2ccccc2)c1=O
Fc1ccccc1CNC(=S)Nc1ccc(Cl)cc1
Cc1ccc(NC(=O)CC2C(=O)N(Cc3ccccc3)C(=S)N2NC(=O)c2cccc(F)c2)c(C)c1 (stereo not given)
COc1ccc(-c2nc3cc(C)ccn3c2NC2CCCCC2)cc1SC1CCCCC1
COc1cccc(/C=C(/CC(=O)Nc2ccc(N3CCOCC3)cc2)c2nc3ccccc3s2)c1
Cc1nc(SC(C)C)[nH]c(=O)c1Cc1ccccc1
CC(=O)O[C@H]1CC[C@@]2(C)[C@@H](CC[C@@H]3[C@@H]2CC[C@]2(C)[C@@H](C(C)(C)O)C[C@@H]32)C1
CCOC(=O)c1cc(-c2ccc(Cl)s2)nc2c1c(C)nn2C
Cc1ccc(-n2c(SCC(=O)N3CCC(C(=O)O)CC3)nc3ccccc3c2=O)cc1C
CC1(C)CC(=O)c2cc(OCC(=O)NCC3CCCO3)ccc2O1 (stereo not given)
COc1ccc(Br)cc1CN(C)CC(=O)Nc1cc(Cl)cc(Cl)c1
CCCCNC(=O)C(C)N(CCN(C)C)C(=O)CCCCCN1C(=O)NC(c2ccc(Cl)cc2)C(C(=O)OCc2ccccc2)=C1C (stereo not given)
CN1C2CCC1/C(=C\c1ccccc1Cl)C(=O)/C2=C\c1ccccc1Cl
CCCCCCCCn1c2c(c(=N)c3c1CCC3)CCCC2
COc1ccc(-c2[nH]ncc2CN(Cc2nccn2C)C(C)C)cc1F
CCOc1ncccc1C(=O)NNC(=O)c1cccc(S(=O)(=O)Nc2ccccc2OC)c1
Cc1cc(NS(=O)(=O)c2ccc(NC(=O)c3cccnc3)cc2)nc(C)n1
COc1ccccc1/C=C/CN1CCC(CO)(Cc2ccccc2)CC1
[O-][n+]1c2c(nn1-c1ccc(Cl)c(Cl)c1)-c1nonc1CC2
CN(C)CCCNc1c2c(c(C#N)c3nc4ccccc4n13)CCC2
C#CCOCCOCCOCCNc1nc(N2CCN(C(=O)CCCCCCCCCCNC(=O)Cn3cc(CCCCCN)nn3)CC2)nc(N2CCN(C(=O)CCCCCCCCCCNC(=O)[C@H](CO)n3cc(CCCSC)nn3)CC2)n1
COc1ccc(C(CC(=O)Nc2ccc(C)cc2)NC(=O)C(F)(F)F)cc1 (stereo not given)
Cc1ccc(C2(C(F)(F)F)N=C3Sc4cc(C)cc(C)c4N3C(=O)N2)cc1 (stereo not given)
Cc1ccc(NC(=O)C2CCC(C(C)(C)C)CC2)cc1S(=O)(=O)N1CCOCC1 (stereo not given)
COc1ccc(NC(=O)CN(C)C(=O)c2cccc(S(=O)(=O)N3CCN(c4ccccc4)CC3)c2)cc1
CN(CCO)c1ccc(/C=N/Nc2nncc3ccccc23)cc1
COc1ccc(CCOC(=O)CNC(=O)c2ccc(Cl)cc2Cl)cc1
